Results filed as inconclusive are left out. A call without a number means that no potency is given here. The source made the active and inactive calls. Calls follow the shape of the full dose curve.
Potency is read from the fitted curve at half-maximal effect.

Chain of Atrial natriuretic peptide receptor 1 (Homo sapiens) (P16066 whole entry, looked up, the tested form may be a part): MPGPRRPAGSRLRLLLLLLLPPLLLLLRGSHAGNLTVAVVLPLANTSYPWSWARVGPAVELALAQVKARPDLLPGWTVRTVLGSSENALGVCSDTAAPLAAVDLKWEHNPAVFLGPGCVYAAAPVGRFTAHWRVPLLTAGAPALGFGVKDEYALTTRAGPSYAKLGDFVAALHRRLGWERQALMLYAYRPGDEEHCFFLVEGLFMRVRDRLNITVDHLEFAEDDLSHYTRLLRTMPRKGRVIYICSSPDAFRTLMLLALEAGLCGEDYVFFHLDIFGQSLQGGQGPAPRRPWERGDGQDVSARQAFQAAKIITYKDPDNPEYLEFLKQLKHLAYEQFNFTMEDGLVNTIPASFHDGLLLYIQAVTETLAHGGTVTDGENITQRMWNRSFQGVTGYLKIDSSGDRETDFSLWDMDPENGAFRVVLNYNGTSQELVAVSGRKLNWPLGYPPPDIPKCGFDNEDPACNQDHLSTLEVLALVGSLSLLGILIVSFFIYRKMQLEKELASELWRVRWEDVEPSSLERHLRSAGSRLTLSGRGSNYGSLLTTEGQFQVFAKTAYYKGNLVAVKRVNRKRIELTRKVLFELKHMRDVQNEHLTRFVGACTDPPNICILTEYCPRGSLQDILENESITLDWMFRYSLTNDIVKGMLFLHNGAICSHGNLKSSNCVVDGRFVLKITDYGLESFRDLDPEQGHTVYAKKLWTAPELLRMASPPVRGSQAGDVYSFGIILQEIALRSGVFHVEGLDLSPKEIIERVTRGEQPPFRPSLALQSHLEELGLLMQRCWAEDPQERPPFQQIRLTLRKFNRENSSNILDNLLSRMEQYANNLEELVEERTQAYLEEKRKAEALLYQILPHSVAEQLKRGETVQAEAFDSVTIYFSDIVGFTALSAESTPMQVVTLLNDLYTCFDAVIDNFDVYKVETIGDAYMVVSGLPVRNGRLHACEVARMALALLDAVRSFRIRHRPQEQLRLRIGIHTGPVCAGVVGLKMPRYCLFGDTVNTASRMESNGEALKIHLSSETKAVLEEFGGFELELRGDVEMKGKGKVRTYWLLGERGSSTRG

The experiment concerns the target Atrial natriuretic peptide receptor 1 (Homo sapiens) (UniProt P16066). The experiment in a line: Natriuretic polypeptide receptor (hNpr1) antagonism - Pilot screen (AID 1347049). Particulars: hNpr1 cells, antagonist mode cGMP read-out; series mostly up to 57.5 µM. The method, then:
In order to identify small molecular compounds that inhibit the hNpr1 receptor we developed a high-throughput assay to measure inhibition of the guanylate cyclase activity of the receptor. cGMP production was measured using a circular permutated Firefly luciferase (FLuc) enzyme functionally linked to the cGMP binding domain of human phosphodiesterase 5 (GloSensor technology pGS-40F, (Fan, F. et al. 2008). The cGMP-sensor was expressed in human embryonic kidney 293 (HEK-293) cells and FLuc activity was measured after stimulation with hNrp agonist peptide. hNrp agonists activates the receptor's associated guanylyl cyclase (GC) domain producing cGMP which then binds to the GloSensor resulting in FLuc activation, the enzymatic activity of which can be measured as bioluminescence with addition of luciferin substrate.
F. Fan, B. F. Binkowski, B. L. Butler, P. F. Stecha, M. K. Lewis, K. V. Wood, Novel genetically encoded biosensors using firefly luciferase. ACS Chem Biol 3, 346-351 (2008).
This assay was initially piloted by testing with a small diversity library of compounds with known pharmacological activity.
PROTOCOL TABLES (as described by Inglese J, Shamu CE and Guy RK. 2007)
SEQUENCE No. (e.g., 1, 2, 3, etc.); […] (e.g., Cells, Incubation, Reagent, etc.); VALUE and DESCRIPTION.
1. Cells. Seed 1500 HEK293 cGMP-sensor cells expressing hNpr1 per well in 4uL into Greiner 1536-well white/solid bottom high base, tissue culture-treated plates.
2. Incubation. Incubate plated cells at 37C in 5% CO2, 95% RH overnight.
3. Reagent. Add 1uL per well GloSensor reagent from Promega (2% final concentration) or CO2 independent media vehicle control to respective columns of Greiner 1536-well plates.
4. Incubation. Incubate plated cells at room temperature for 2 h, protect from light.
5. Compounds. Library compounds and A-71915 control added at 23 nL per well, transferred by Pin Tool.
6. Incubation. Incubate plated cells for 30 min. at room temperature, protect from light.
7. Detector. GloSensor baseline pre-read luminescence measured using CCD-based camera (Viewlux).
8. Compound. Add 1uL of hNppA peptide to 0.1 nM final concentration to stimulate hNpr1 or CO2 independent media as vehicle control.
9. Incubation. Incubate treated cells at room temperature for 20 min., protect from light.
10. Detector. GloSensor post-hNppA luminescence measured using CCD-based camera (Viewlux).
NOTES (numbers refer to Sequence numbers above)
1. HEK293 cells expressing hNpr1 and GIP/pGS-40F grown to 85-95% confluence (48-72 h) in T175 culture flasks (CO2 independent media supplemented with 10% FBS, 1% Pen/Strep antibiotics and 1 ug/mL puromycin). Trypsinize and harvest cells from T175 culture flasks and filter through 40 um cell strainer. Cells counted with Invitrogen Countess (30,000,000 - 50,000,000 cells/flask). Cells diluted to a final concentration of 375 cells/uL in CO2 independent media and a Millipore multidrop used to dispense 1500 cells per well (4uL/well) into 9 x 1536-well Greiner White/Solid bottom, high base tissue-culture treated (TC) plates and one Aurora 1536-well Black/Clear bottom, low base, TC plate (for visual inspection of cell health throughout the duration of the assay).
2. Cells incubated overnight at ambient temperature, 24 h. at 37C in 95% RH incubator protected from light, covered with metal lid with gas-exchange holes.
3. Prepare GloSensor Reagent (Promega): Reconstitute GloSensor luciferase substrate by adding 8.2mL Hepes buffer to 250mg substrate, mix well, protect from light and stored at -80C. Prepare a fresh 12% GloSensor solution in CO2 independent supplemented plating media (see above). Mix well and store at ambient temperature, protected from light. 1uL 12% GloSensor Luciferase Reagent added (2% final concentration) to respective columns of 9 x 1536-well Greiner plate with BioRaptr, 1uL CO2 independent plating media added to respective columns as vehicle control with BioRaptr.
4. […]
Regarding `C[C@H](Cc1ccc2c(c1)OC(C(=O)O)(C(=O)O)O2)NC[C@H](O)c1cccc(Cl)c1`, the Potency entry is “inactive”. For `O=[N+]([O-])/C=C/c1ccc2c(c1)OCO2` the value was 2.39 µM (active). For `C=CCN1CCC23c4c5ccc(O)c4O[C@H]2C(=O)CC[C@@]3(O)C1C5` (stereo not given in full) the value was “inactive”. Regarding `c1ccc2c(N3CCNCC3)cccc2c1`, the Potency result is “inactive”. `NCCc1c[nH]c2ccc(C(N)=O)cc12`: the Potency entry is “inactive”. Consider `CCCN(CCC)[C@H]1CCc2c(F)ccc(O)c2C1`, for which the Potency entry was “inactive”. To `O=S1(=O)N(CCN2CC=C(c3c[nH]c4cc(F)ccc34)CC2)c2cccc3c2N1CCC3` belongs “inactive”; to `C[Se]C[C@H](N)C(=O)O`, “inactive”; to `C[C@H](N)Cc1cccc(C(F)(F)F)c1`, “inactive”. To `Clc1cc(I)cc(Cl)c1NC1=NCCN1` belongs “inactive”. Take `CN(N=O)c1cc(O)ccc1O`: the Potency result was “inactive”. Turning to `NC(CCCCCP(=O)(O)O)C(=O)O` (stereo not given), the Potency result was “inactive”. `CCCN(CCC)CCc1c[nH]c2ccc(C(N)=O)cc12`: the Potency entry was “inactive”. On to `N[C@@H](Cn1ccc(=O)[nH]c1=O)C(=O)O`, for which the Potency entry is “inactive”. As to `O=[N+]([O-])c1cc(O)c(O)c([N+](=O)[O-])c1`, the Potency result was “inactive”.

`C=CCN1CCc2cccc3c2[C@H]1Cc1ccc(O)c(O)c1-3`: the Potency entry was “inactive”. In the case of `C=CCN1CC[C@]23c4c5ccc(O)c4O[C@H]2/C(=N/NC(=O)c2ccccc2)CC[C@@]3(O)[C@H]1C5`, the Potency result was “inactive”. With `CCCN1CCC[C@@H](c2cccc(O)c2)C1`, the Potency entry is “inactive”. For `C[N+]1(C)C2CCC1CC(OC(=O)c1c[nH]c3ccccc13)C2` (stereo not given) the value was “inactive”.

For the molecule `C[N+]1(C)CCN(c2ccccc2)CC1`, the Potency result is “inactive”. As to `N[C@@H](CCl)C(=O)O`, the Potency result was “inactive”. For `CC(N)c1cccc(Cl)c1Cl` (stereo not given) the value was “inactive”. With `CNc1ccc2oc(C[C@H]3O[C@@]4(CC[C@H]3C)O[C@H]([C@H](C)C(=O)c3ccc[nH]3)[C@H](C)C[C@H]4C)nc2c1C(=O)O`, the Potency entry is “inactive”. In the case of `C=CCN1C[C@@H](C)N([C@H](c2ccc(C(=O)N(CC)CC)cc2)c2cccc(OC)c2)C[C@@H]1C`, the Potency entry is “inactive”. Take `Oc1ccc2c3c1O[C@H]1c4oc5ccccc5c4C[C@@]4(O)C(C2)N(CC2CC2)CCC314` (stereo not given in full): the Potency entry was “inactive”. For `COC(=O)N1CCN(C(=O)Cc2ccc(Cl)c(Cl)c2)C(CN2CCCC2)C1` (stereo not given), the Potency result was “inactive”. With `C[N+]1(C)CCOC(O)(c2ccc(-c3ccc(C4(O)C[N+](C)(C)CCO4)cc3)cc2)C1` (stereo not given), the Potency entry was “inactive”. To `NC(C(=O)O)c1cc(=O)[nH]o1` (stereo not given) belongs “inactive”.

Take `CC1(C(=O)O)C2CCC(O2)C1(C)C(=O)O` (stereo not given): the Potency entry was “inactive”. `NCCc1ccc(S(=O)(=O)F)cc1`: the Potency entry is “inactive”. For `CN1CCc2cccc(Cl)c2CC1` the value was “inactive”; for `CCCN1CCc2cc(O)cc3c2[C@H]1Cc1ccc(O)c(O)c1-3`, “inactive”.

For the molecule `CC12NC(Cc3ccccc31)c1ccccc12` (stereo not given), the Potency result was “inactive”.

For `NNC(N)=O`, the Potency entry was “inactive”.

`NC(=O)c1cc(N2CC2)c([N+](=O)[O-])cc1[N+](=O)[O-]`: the Potency result was “inactive”. `COc1ccc2c(c1O)-c1cccc3c1[C@@H](C2)N(C)CC3`: the Potency entry was “inactive”. On to `COc1ccc2c(c1)/C(=C/c1cnc[nH]1)C(=O)N2`, for which the Potency entry is “inactive”. `C[N+]1(C)CCc2cc3c(cc2[C@H]1[C@@H]1OC(=O)c2c1ccc1c2OCO1)OCO3`: the Potency entry is “inactive”. Turning to `CN1CCc2cc(O)cc3c2[C@H]1Cc1ccc(O)c(O)c1-3`, the Potency entry is “inactive”. To `CCN(CCCl)Cc1ccccc1Br` belongs “inactive”.

Values taken from PubChem BioAssay (NCATS).
